Source: the supplement of paper PMC6555819

Each sequence was assayed on VDR:RXRa (NR concentration 270 nM, RXRa partner concentration 90 nM) (assay: PBM binding z-score (relative to random genomic background probes); higher = stronger binding; sequences stand for … in GC…GCGATTGACAGCGTAGAATGAAGG).
Description: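 Protein-binding microarray (Agilent 4x180K custom design, double-stranded 60-nt probes: 5' GC cap, 34-nt variable region, 24-nt constant primer region; full probe sequence given). Purified or IVT nuclear receptor:RXRα heterodimers (3:1 NR:RXRα, mostly 270:90 nM) or homodimers were incubated for 1 h in PBS with 2% milk and no ligand, then detected with Alexa488 antibodies. Fluorescence from o1-orientation probes (~5 replicates averaged) was converted to z-scores against 500 random hg19 background probes. Variable regions are seed direct-repeat (DR0–DR5) sites, all their single-nucleotide variants and half-site ablations.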

| Sequence | PBM binding z-score |
| --- | --- |
| CGTCAAAGTTCACGGTAACGTAACAGAAAGCAGC | 4.74 |
| CCTTACGGGTAACTGACAGGTTATAGCATTTGGA | 0.0689 |
| TCAGATAGGTAAATGCTAGGTGAAAGTCCGATCT | 0.407 |
| TGTCAAAGTTCAAAGGTAAGGTAAGTATCCACAC | 4.95 |
| GCAGACAGGTGAAAAGCAGGTAACTCAGGGTGGC | -0.329 |
| GATACAGGGCCAAGGCCAGAGTACGCGTATTGAT | -0.59 |
| CAAACTAGGTCAACAGGTCAAAGTCCGCTTCCCG | 4.87 |
| TCATATAGGTCAAGGTGAAAGTCGAACGATATGA | 2.94 |
| TCGAGTAGTTTACCAATGGGGCATTCAGCTTTCT | -0.0762 |
| TCTTGTAGATCAACAAGAGGTTAAGAAAGATCGA | 1.08 |
| GCTCCGAGGACAAGGTCAGAGCTTTGTCCGTAGA | 1.43 |
| ATATGTAGGTTAGCAGGGGTCATTCAGACTAGGC | 6.33 |
| ATCTCTAGGTAAAGATAGTTCAGTGCATGCAAAT | 0.777 |
| CGAACGAGGGCATGAGATGATAGCAAATGCCGAT | 0.478 |
| TCTTGTAGATCAACAGGAGGTTAGGAAAGATCGA | 0.0401 |
| GATACAGTGTCAAGGCCAGAGTACGCGTATTGAT | 0.126 |
| ATCTGTAGGTAAAGATAGTTCAGTGAATGCAAAT | 0.945 |
| GCTAGTTGGTCGGTAAAAGGTCACACACCGGTCG | 3.89 |
| CAAACCAGGTCACCGGAAGGTCAAAGTCCGCATG | 6.39 |
| TCTATTTGTTGAAGGGCAACCGACGAGTCCGTTT | 1.19 |

| Sequence | PBM binding z-score |
| --- | --- |
| AGAATGAGGTTAAGATCGGGGAAACAGAATACAT | 1.18 |
| CCGACTGGGGCATAAGGTGACCATAAGCCAGCCC | -0.42 |
| CCTAGCAGGCCAGGGTCAATCAAGCATTTCGCTT | 2.86 |
| AGTCAAAGTTCAGGACGAGGTAAGGTAAAGCACG | 2.4 |
| CCTTACGGGTCAAGATTATAGCACGGGTGGTACG | 2.9 |
| TCTCGGAGGACACGAAAGGTTAGAGCTCGACATC | 0.803 |
| CCTACTGGCCCAAAAAGGTCATTGATGCCGATAA | 4.47 |
| TGAATGAGGTTAAAGATCAGAGAACGTGGCGTCG | 1.8 |
| TCATATAGGTAATACAGGTGCAAGTCGGCATCTA | 1.91 |
| ACTAGTTGGTCAGCTGAGGACACACACAATTCGG | 0.506 |
| TCATAAAGGTAAAGGTGAAAGTCGAACGATATGA | 0.948 |
| AATACAGGGTCATCGGAGGCCAGAGTACGCACAG | 5.88 |
| TCATATAGGTAAAAGGTGAAAGTAGGTGTGGTAA | 1.93 |
| CGTCCAAGGACAGAGAGGTCAGTGAATGCCGAGT | 3.03 |
| ACAATGAGGTTACCAAAGATCAGGGAAACGCTTG | 1.68 |
| GCGACTGGGGCAAAGCAGGTTAGCATAAGGTTGG | -0.429 |
| TCTTGTAGATCAATAGCGGTTAAGAAAGTGCGCT | 0.46 |
| CGTCCCAGGTCAAGGTCAGTGAAAGAGACTCGAA | 3.85 |
| CCTACTGGGCCAAGGTCATTGTTCAGTCAAAGCA | 3.15 |
| AGAACGAGGGCAATGAGGTGATAGCACGGGTGGC | 3.78 |
